According to PubChem BioAssay AID777 (Sanford-Burnham Center for Chemical Genomics, 2007):
About 19,000 (20%) of roughly 96,000 compounds were called active. The list is a sample of the results. Values without a mark were called inactive.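 How the source made its calls: active means blocking of liver enzyme CYP2C9 beyond about 50% at 5 µM (limit read from the data); inactive means the rest.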

Target: Cytochrome P450 2C9 (Homo sapiens) (UniProt P11712)
Experiment: blockers of cytochrome P450 2C9 activity – biochemical, luminescence, ADME assay, primary screen (AID 777)
Conditions: CYP2C9 Supersomes, luciferin-H conversion, at 5 µM, stronger effect = higher value

Chain of Cytochrome P450 2C9 (Homo sapiens) (P11712 whole entry, looked up): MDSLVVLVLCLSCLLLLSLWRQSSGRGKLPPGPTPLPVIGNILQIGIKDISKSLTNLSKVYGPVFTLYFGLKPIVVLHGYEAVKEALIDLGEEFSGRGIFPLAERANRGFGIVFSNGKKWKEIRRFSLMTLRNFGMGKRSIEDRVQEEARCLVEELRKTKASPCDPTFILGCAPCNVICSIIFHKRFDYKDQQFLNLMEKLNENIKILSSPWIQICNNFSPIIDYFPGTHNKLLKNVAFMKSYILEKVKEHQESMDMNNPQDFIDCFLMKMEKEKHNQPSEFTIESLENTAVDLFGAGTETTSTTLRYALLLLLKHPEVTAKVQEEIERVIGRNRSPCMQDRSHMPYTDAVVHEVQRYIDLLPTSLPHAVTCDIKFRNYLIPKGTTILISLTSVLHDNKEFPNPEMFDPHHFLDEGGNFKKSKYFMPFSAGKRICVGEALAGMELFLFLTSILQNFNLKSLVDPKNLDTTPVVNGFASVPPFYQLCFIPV

Structure (SMILES)	inhibition
CCCc1cc(=O)n2[nH]c(SCc3ccccc3)nc2n1	43.9%
CCCNC(=O)c1c(N)n(-c2ccc(S(N)(=O)=O)cc2)c2nc3ccccc3nc12	-2.9%
O=C(CNC(=O)Cc1ccccc1)NCC(=O)OCC(=O)c1ccccc1Cl	-33.1%
CCC(C)NC(=O)CSC1=Nc2ccccc2C2=NC(CCC(=O)NCc3ccco3)C(=O)N12 (stereo not drawn)	67.8% (active)
Cc1ccc(C)c(NC(=O)C2Cc3ccccc3CN2C(=O)OCc2ccccc2)c1 (stereo not drawn)	65% (active)
COc1ccc(O)c(C(=O)c2cnc3onc(C(C)C)c3c2)c1	96.6% (active)
COc1ccc(OC)c(/C=N/NC(=O)CSc2nnc(C)n2-c2ccccc2)c1	20.2%
CCn1c(O)c2ccc(C(=O)N=NC(=O)c3cccnc3)cc2c1O	-3.1%
Cc1cccc(N(CC(=O)N2CCOCC2)S(C)(=O)=O)c1	3.8%
CSc1ccc(Cl)c(C(=O)OCC(=O)N2CC(C)OC(C)C2)c1 (stereo not drawn)	-24.7%
CSc1nnc2c(n1)OC(c1cn(C)c3ccccc13)N(C(C)=O)c1ccccc1-2 (stereo not drawn)	1.6%
C=CCNC(=O)c1cc(-c2ccccc2O)on1	-48.2%
COC(=O)c1cn(CC(=O)NCc2cccs2)c2ccccc12	23.2%
CN(CCCNC(=O)CN1C(=O)CC(C)(C)S(=O)(=O)c2ccccc21)C1CCCCC1	9.9%
Cc1cc(C)cc(OCc2nnc(SCC(=O)OC3CCCCC3)o2)c1	-1.3%
CCn1cc(C(=O)NCc2ccc3c(c2)OCO3)c2cc(OC)c(OC)cc2c1=O	31.5%
Nc1nc(SCCOc2ccccc2)n[nH]1	-8.6%
Cc1ccc(S(=O)(=O)N(C)CC(=O)N2CCc3ccccc32)cc1	-132%
Clc1ccc(CSc2nnc(/C=C/c3ccccc3)o2)c(Cl)c1	49.9%
O=C(NCc1ccc(Cl)cc1)c1cc(=O)nc2sc(-c3ccccc3)nn12	2.9%
c1ccc(-n2nnnc2NC2CCCCCC2)cc1	24%
O=C(CSc1ncccn1)NCCc1ccccc1	17%
O=C(CCOc1ccccc1)NCc1ccccc1	6.9%
COCc1cc(C)nc2sc3c(=O)n(-c4cccc5ccccc45)nnc3c12	26.8%
CCOc1ccc(-c2nc(C)sc2CC(=O)O)cc1	-0.3%

Structure (SMILES)	inhibition
CCCN(CCC)CCNC(=O)c1cc2c(C)nc3ccccc3c2o1	8.6%
O=C(Nc1ccc(Oc2ccccc2)cc1)c1ccco1	24.3%
O=C(CSc1nc(C2CC2)nc2ccccc12)Nc1ccc2c(c1)OCCO2	40.1%
Nn1c(SCC(=O)NC(=O)NC2CCCC2)nnc1-c1ccccc1F	44%
CC(C)Nc1ncnc2c1nnn2Cc1ccccc1	-0.4%
O=C(CCCC(=O)N(CC(=O)NC1CCCC1)Cc1ccccc1Cl)Nc1ccccn1	77.3% (active)
Cc1ccc(C2=CSC3=NS(=O)(=O)CCN23)cc1C	-9.4%
CCOc1ccc(C(=O)Nc2ccncc2)cc1	94.8% (active)
O=C(CN(CC1CCCO1)C(=O)CNS(=O)(=O)c1ccccc1)NCc1ccccc1 (stereo not drawn)	2.4%
CCOc1ccc(S(=O)(=O)N(CC(=O)O)c2ccccc2)cc1	17.7%
O=C(CSc1nnc(-c2c[nH]c3ccccc23)o1)c1ccccc1	18.1%
CCCc1nc2ccccc2c(C(=O)OCc2nnc(-c3cc(OC)c(OC)c(OC)c3)o2)c1CC	67.5% (active)
CC(C)CCn1c(CN(C)Cc2ccccc2)nc2c1c(=O)n(C)c(=O)n2C	95.6% (active)
CCN(CC)S(=O)(=O)c1ccc2[nH]cc(C(=O)NCCc3ccccc3)c(=O)c2c1	22.4%
COc1ccc(C(=O)n2nc(-c3ccc(Cl)cc3)nc2N)cc1OC	-12.4%
CCCC1NC(=O)NC(C)=C1C(=O)OCC (stereo not drawn)	39.8%
CC1CCC2(CC1)NC(=O)N(CC(=O)c1cccn1C)C2=O (stereo not drawn)	-21.9%
COC(=O)C1C(=O)CC(C)(O)C(C(=O)OC)C1c1ccc2c(c1)OCO2 (stereo not drawn)	5.1%
COc1ccc(-c2nc3n(c2Br)CCC3)cc1	2.9%
COc1ccccc1CCNC(=O)c1cnccn1	-35.8%
COc1ccc(-c2noc(CSc3ccc(C)cc3)n2)cc1	52.3% (active)
O=C(c1cccc(N2CCCC2=O)c1)N1CCOCC1	5.6%
COc1cccc(N(CC(=O)NCCSc2ccccn2)S(C)(=O)=O)c1	38.4%
Cc1nnc(SCC(=O)NC2CCCC2)s1	11.5%
CC1CCN(c2oc(-c3ccccc3F)nc2C#N)CC1	80% (active)

Structure (SMILES)	inhibition
CCCN(CCC)C(=O)C1c2ccccc2Oc2ccccc21	53.1% (active)
C=CCn1c(SCC(=O)c2c(N)n(C)c(=O)n(C)c2=O)nc2sc(CC)cc2c1=O	38.3%
COc1cc(-c2nn3c(-c4cccc(C)c4)nnc3s2)cc(OC)c1OC	74.1% (active)
CC(C)C[C@H](NC(=O)NCCc1ccc(Cl)cc1)C(=O)O	59.9% (active)
c1ccc2[nH]c(NCCN3CCOCC3)nc2c1	-29.7%
CCC(C)Sc1nc(C)nc2c1c(=O)n(C)c(=O)n2C (stereo not drawn)	8.4%
CCCCn1c(CN2CCN(CCO)CC2)nc2ccccc21	1.5%
COc1ccc(C(=O)Nc2ccc(S(=O)(=O)Nc3onc(C)c3C)cc2)cc1OC	1.2%
CNC(=O)c1nnn(-c2ccccc2)c1C(=O)NC	-7.1%
C=CCn1c(N)c(S(=O)(=O)c2cccs2)c2nc3ccccc3nc21	86.3% (active)
Cc1nn(-c2ccccc2)c(Cl)c1C(=O)Nc1ccccc1	-47%
COCCN1C(=O)c2oc3c(C)cc(C)cc3c(=O)c2C1c1cccc(O)c1 (stereo not drawn)	98.6% (active)
Cc1ccc(C)c(S(=O)(=O)N2CC(=O)Nc3ccccc32)c1	12.1%
COc1ccc(CNC(=O)C2CCC(CNc3c(N4CCOCC4)c(=O)c3=O)CC2)cc1 (stereo not drawn)	-7.6%
CCCS(=O)(=O)N1CCCC(C(=O)N2CCN(c3ccccc3)CC2)C1 (stereo not drawn)	-1.6%
Cc1cc(NC(=O)CN2CCC(O)(c3cccc(F)c3)CC2)no1	23.3%
CCC(=O)N(Cc1ccccc1)c1ccccn1	-7.1%
CCOC(=O)c1[nH]c2ccc(OC)cc2c1NC(=O)CCN1CCN(Cc2ccccc2)CC1	11.4%
Cc1ccc2[nH]c(=O)c(CN(CCCN(C)C)C(=O)Nc3cccc(Cl)c3)cc2c1	1.4%
CC(C)CCNC(=O)CN(C(=O)Cn1nnc(-c2ccc(F)cc2)n1)C1CCCC1	17.3%
CCn1cc(C(=O)NCC2CCCO2)c(=O)c2cc(S(=O)(=O)N3CCCCC3)ccc21 (stereo not drawn)	44%
O=C(CN1C(=O)c2ccccc2S1(=O)=O)N1CCc2ccccc21	-5.2%
Cc1cc(C)cc(OCC(=O)Nc2nc3ccc([N+](=O)[O-])cc3s2)c1	48.4%
O=C1Nc2ccc(Br)cc2/C1=N/N=C/C1=C(N2CCOCC2)C(=C\c2ccccc2)/CC1	84.9% (active)
CCOC(=O)C1=C(C)N=c2s/c(=C\C(=O)OC)c(=O)n2C1c1ccc(OC)cc1 (stereo not drawn)	6.6%

Structure (SMILES)	inhibition
O=c1c(-c2ccc3c(c2)OCCO3)c(C(F)(F)F)oc2cc(O)cc(O)c12	87.3% (active)
CCC(CC)C(=O)Nc1cc(C(=O)OC)cc(C(=O)OC)c1	9%
CC1=C(C)CC2C(=O)N(c3cccc4ccccc34)C(=O)C2C1 (stereo not drawn)	72.9% (active)
O=C(CNC(=O)c1cc2c(s1)CCC2)Nc1ccccc1Br	30%
CCOC(=O)C1Sc2[nH]c(=O)sc2C(c2ccc(Cl)cc2)C1C(=O)OCC (stereo not drawn)	5.6%
CCCC(=O)N1c2ccccc2NC2=C(C(=O)CCC2)C1c1ccc(F)cc1 (stereo not drawn)	8.5%
Cc1cc(C(F)(F)F)nn1CC(=O)N1CCCC1	1%
CCCCc1nc(NCCN)c(C#N)c2c1CSC(C)(C)C2	53.6% (active)
CNC(=O)NCCN1CCCC1=O	35.9%
O=C(NC1CCCCC1)n1c(=O)oc2cc(S(=O)(=O)N3CCCCC3)ccc21	-56.7%
CC(C)OC(=O)CN1C(=O)c2ccccc2C1=O	4.9%
Cc1nc2cc(NC(=O)CSc3nc4c(C)cccc4cc3C#N)ccc2s1	25.5%
COc1cccc(N2C(=O)CC(N3CCN(S(=O)(=O)c4ccccc4)CC3)C2=O)c1 (stereo not drawn)	6.5%
CCCSc1nc2c(c(=O)[nH]c(=O)n2C)n1CCc1ccccc1	14.6%
c1ccc2[nH]c(-c3nc4ccccc4[nH]3)nc2c1	16.1%
O=c1cccc(-c2ccc(Br)cc2)o1	-19.8%
Clc1ccc(Cl)c(Oc2ccc(Oc3nc(Cl)ccc3Cl)cc2)n1	-102%
OC(COCCC12CC3CC(CC(C3)C1)C2)CN1CCCCC1 (stereo not drawn)	3.4%
Cc1ccc(-c2cc(C(=O)Nc3nn[nH]n3)c3ccccc3n2)c(C)c1	23.9%
O=C(NC1CCCCC1)c1ccc(CNc2c(N3CCOCC3)c(=O)c2=O)cc1	-23.2%
C=CCSc1nc2c(c(=O)[nH]1)C(C(C)C)C(C#N)=C(N)O2 (stereo not drawn)	17.7%
Cc1nnc(OCC(=O)NCCC2=CCCCC2)c2ccccc12	-29.1%
O=C(Cn1nnc(-c2ccccc2)n1)NCc1ccccc1	-11.3%
